{"source": "the OligoGym collection"}
{"molecular_target": "GHSR", "test": "pooled miR-30 sensor sort-seq; sequence = guide strand", "conditions": "shRNA"}
{"sequence": "TTTGCAGAGGAGGTCGCCGAAG", "sensor-assay potency score (higher = more potent)": -1.38}
{"sequence": "TAGAAGAGGACAAAGGACACGA", "sensor-assay potency score (higher = more potent)": 0.735}
{"sequence": "AAGTCTGAACACTGCCACCCGG", "sensor-assay potency score (higher = more potent)": -1.26}
{"sequence": "TTGGACATGATGTTGTACAGAA", "sensor-assay potency score (higher = more potent)": 0.099}
{"sequence": "TGGAAAATAAATATCGCCCTAC", "sensor-assay potency score (higher = more potent)": -0.395}
{"sequence": "TTGAACCCCGGCTCTTCGCTGG", "sensor-assay potency score (higher = more potent)": -0.129}
{"sequence": "TTGGAAAATAAATATCGCCCTA", "sensor-assay potency score (higher = more potent)": -0.35}
{"sequence": "TTTCACGGTTTGCTTGTGGTTC", "sensor-assay potency score (higher = more potent)": -0.265}
{"sequence": "TTGCAGTACTGGCTGATCTGAG", "sensor-assay potency score (higher = more potent)": -0.301}
{"molecular_target": "GINS3", "test": "pooled miR-30 sensor sort-seq; sequence = guide strand", "conditions": "shRNA"}
{"sequence": "TTATAAAAACAACAATTCCATC", "sensor-assay potency score (higher = more potent)": -1.34}
{"sequence": "TTTATTTAGCACTAAAATCAAA", "sensor-assay potency score (higher = more potent)": -1.42}
{"sequence": "TTTCTCTTCTTGTAATTCTGAA", "sensor-assay potency score (higher = more potent)": -0.125}
{"sequence": "TTTCTTTCTCAACCTGAGGTTG", "sensor-assay potency score (higher = more potent)": -0.934}
{"sequence": "TCTTCTTGTAATTCTGAACGAG", "sensor-assay potency score (higher = more potent)": -0.383}
{"sequence": "TTCTATGCAATAATGTTGCAAA", "sensor-assay potency score (higher = more potent)": -0.524}
{"sequence": "TTTGTGGCTAGTGAAACTGTAC", "sensor-assay potency score (higher = more potent)": -0.833}
{"sequence": "TACAAGGTCAACCAGCTCCTAT", "sensor-assay potency score (higher = more potent)": -1.16}
{"sequence": "TTATTTAGGAAGGACTTTGATT", "sensor-assay potency score (higher = more potent)": -0.522}
{"sequence": "TAGTGCTTGCTTAACCAGGTTC", "sensor-assay potency score (higher = more potent)": -0.37}
{"sequence": "TTCTCTTCTTGTAATTCTGAAC", "sensor-assay potency score (higher = more potent)": -1.11}
{"sequence": "TAGTGAAACTGTACATCTGAAG", "sensor-assay potency score (higher = more potent)": -1.07}
